Assay outcomes: PubChem, The Scripps Research Institute Molecular Screening Center
UHRF1 MBD2 ctr = UHRF1 methyl-DNA binding inhibition; UHRF1 binding to methylated oligo, TR-FRET; actives 0.75% (n = 370,000); inhibition, % at 4.4 µM; Q96T88; in the data active = inhibition above about 21%;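 also: UHRF1 SRA domain binding a hemimethylated CpG hairpin DNA probe; 0% = median of test compound wells and 100% = reference inhibitor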
rCAG binder = r(CAG) repeat RNA binding; TO-PRO-1 dye displacement fluorescence; inhibition, % at 3 µM; actives 1.3% (n = 370,000); AID 651821;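 active = inhibition above the plate cutoff, the mean of all test compounds on that plate plus 3 SD, cut at about 35% in these data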;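 also: 0% = DMSO alone and 100% = 100 µM mitoxantrone as full dye displacement; higher means more dye released from RNA so lower well fluorescence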
MBD2 DNA inh = inhibitors of human MBD2 binding to methylated oligonucleotide; inhibition, % at 4.4 µM; actives 0.31% (n = 370,000); AID 686964; TR-FRET; in the data active = inhibition above about 13%
Target sequence (Q9UBB5 whole entry, looked up): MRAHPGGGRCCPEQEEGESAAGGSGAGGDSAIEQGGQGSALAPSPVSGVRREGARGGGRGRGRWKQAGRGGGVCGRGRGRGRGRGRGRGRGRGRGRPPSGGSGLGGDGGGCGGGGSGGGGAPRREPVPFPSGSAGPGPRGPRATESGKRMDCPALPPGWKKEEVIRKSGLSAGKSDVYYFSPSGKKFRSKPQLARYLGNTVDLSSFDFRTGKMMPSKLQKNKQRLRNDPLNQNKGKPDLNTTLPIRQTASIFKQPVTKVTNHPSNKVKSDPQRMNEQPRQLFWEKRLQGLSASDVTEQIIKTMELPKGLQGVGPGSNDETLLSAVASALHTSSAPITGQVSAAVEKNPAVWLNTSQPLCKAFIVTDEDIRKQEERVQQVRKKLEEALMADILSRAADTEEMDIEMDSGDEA
PRMT1 FP inh = blocks human protein arginine methyltransferase 1. Q99873. recombinant PRMT1, activity-based probe fluorescence polarization. inhibition, % at 2.79 µM. actives 1.3% (n = 370,000). AID 652257;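 active = inhibition above about 21% made by adding two undisclosed values, limit read from the data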
LEDGF integ inh = blocks HIV-1 LEDGF/p75-dependent DNA integration | TR-FRET IN-LEDGF/p75 DNA integration, Eu/Cy5 | inhibition, % at 3.7 µM | actives 0.64% (n = 370,000);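 active = inhibition above the screen-wide mean plus 3 SD, cut at about 13% in these data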;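 also: signal is the Cy5 over europium emission ratio at 671 and 618 nm; 0% = plate median of compound wells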
ABHD5 PLIN5 PPI = blocks binding of human ABHD5 to perilipin-5; Q00G26+Q8WTS1; Split G. princeps luciferase complementation, luminescence, 4 h; inhibition, % at 4 µM; actives 0.78% (n = 360,000);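 active = inhibition above the mean inhibition across every tested compound plus 3 SD, cut at about 22% in these data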;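 also: 0% = DMSO only wells and the 100% control is not disclosed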
ABHD5 PLIN5 conf = confirmation of human ABHD5-PLIN5 interaction inhibitors. shares compounds with ABHD5 PLIN5 PPI. biochemical ABHD5-PLIN5 interaction, luminescence. inhibition, % at 4 µM. actives 67% (n = 2,200). AID 651612; in the data active = inhibition above about 23%;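 also: 0% = DMSO vehicle wells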
HNF4 counter = counter-screen for ABHD5-PLIN5 inhibitors: HNF4 split-luciferase | shares compounds with ABHD5 PLIN5 PPI | HNF4 dimerization, luminescence, biochemical | inhibition, % at 4 µM | actives 77% (n = 2,200);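 active = mean inhibition across replicate wells exceeding the computed hit threshold, cut at about 13% in these data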;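 also: light from luciferase halves that rejoin when HNF4 fusion proteins dimerize; 0% = DMSO only wells and the 100% control is not given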
* = called active by the depositor; i = inactive; . = no result given. Hits are enriched below; roughly 4.1% of the tested compounds scored in any of these assays.

SMILES	UHRF1 MBD2 ctr	rCAG binder	MBD2 DNA inh	PRMT1 FP inh	LEDGF integ inh	ABHD5 PLIN5 PPI	ABHD5 PLIN5 conf	HNF4 counter
N#Cc1c(-c2ccncc2)c2c([nH]c1=O)-c1ccccc1OC2	10.2	-0.1	2.5	7.9	-1.1	.	.	.
O=S(=O)(NCc1ccccc1)c1ccc(Cl)cc1	-2.5	-1.7	3.6	-2.5	0.2	1.9	.	.
CC(C)c1ccc(NC2=NCC(=O)N2Cc2cccs2)cc1	-2.0	-8.2	-1.8	-2.3	-4.9	5.9	.	.
COc1ccc(C2C(C#N)=C(N)Oc3cc(C)n(Cc4ccco4)c(=O)c32)cc1 (configuration not stated)	-3.0	2.0	-2.9	9.6	-1.2	32.1*	66.3*	67.6*
O=[N+]([O-])c1ccc(N=Nc2ncc[nH]2)cc1	-6.7	-1.1	0.9	-1.8	1.6	29.9*	57.5*	52.1*
CCc1nc2sc3ccccc3c(=O)c2c(=O)n1Cc1ccco1	6.2	17.5	-0.6	21.2*	7.6	23.6*	35.8*	49.7*
COc1cc(/C=C2\SC(=S)N(NS(=O)(=O)c3ccc(C)cc3)C2=O)cc(OC)c1OC	-0.9	5.7	-5.2	-3.0	2.6	-2.4	.	.
O=C1CC(N2CCOCC2)C(=O)N1Cc1ccc(N2CCCC2=O)cc1 (configuration not stated)	5.8	8.4	1.3	14.5	4.0	-1.2	.	.
CCNC(=O)COc1ccc(/C=C2\COc3ccccc3C2=O)cc1OC	-1.9	-1.3	-3.5	2.1	2.4	55.6*	81.5*	81.1*
CC(C)(C)S(=O)(=O)N1C[C@H]2CC(=O)C=C2[C@@H]1CCO	13.3	1.1	1.5	-2.9	-1.3	.	.	.
Cc1ccc(/C=N/N2CCN(C3c4ccccc4-c4ccccc43)CC2)o1	-0.7	-1.4	2.6	16.3	-2.1	25.6*	8.3	13.2*
CC1CCN(c2ccc(C(=O)O)cc2NS(=O)(=O)c2ccccc2[N+](=O)[O-])CC1	-2.6	21.9	2.2	1.9	1.5	.	.	.
COc1cc(CNCCc2c[nH]c3ccccc23)ccc1OCc1ccc(F)cc1	3.2	7.9	4.2	-3.9	4.2	32.9*	14.3	-0.8
COc1ccc(/C=C/C(=O)NCC2COc3ccccc3O2)cc1OC (configuration not stated)	0.1	-2.7	-1.5	-0.8	0.7	0.8	.	.
CCN(C)C1CN(Cc2cn(CCCOC)nn2)S(=O)(=O)C1 (configuration not stated)	6.7	1.7	-0.5	-0.1	-0.4	5.3	.	.
CC(C)(C)NC(=O)C(c1ccncc1)N(Cc1ccco1)C(=O)c1ccc(-c2ccccc2)[nH]1 (configuration not stated)	-3.1	1.0	-0.7	3.0	-2.2	30.1*	31.4*	43.5*
O=C(c1ccccc1)c1cc(Cl)ccc1N1C(=O)C=CC1=O	-4.5	4.0	1.1	90.6*	3.0	38.2*	47.1*	97.8*
COC(=O)[C@]12C[C@H](CC(=O)NCc3ccc(C)o3)C(=O)N(Cc3ccco3)C1=C[C@H](C1CCCC1)O[C@@H]2C	2.1	4.1	-3.0	5.1	-1.3	.	.	.
Cn1cnnc1Sc1ccc(/C=C/C(=O)c2ccc(O)cc2)cc1[N+](=O)[O-]	2.5	3.7	2.9	3.4	-6.6	64.1*	87.0*	86.6*
Fc1cccc(Cc2c(-c3ccccc3)nc3ccc(Cl)cn23)c1	5.2	24.1	-6.9	-2.7	5.5	4.8	.	.
CC(=O)N1c2ccccc2C(C)=NCC1C(=O)NC1CCCCC1 (configuration not stated)	-0.7	-1.4	-4.8	-4.5	4.5	.	.	.
COc1ccc(/C=C2\SC(=NCc3ccccc3)NC2=O)cc1	-0.3	7.8	4.1	0.3	1.7	-7.3	.	.
CN(C)c1ccc(NC(=O)Nc2nc(C(N)C3CCCCC3)cs2)cc1 (configuration not stated)	-1.0	33.0	-10.3	-1.1	-3.2	-0.9	.	.
COc1cc(OC)cc(-n2nnnc2SCC(=O)N2CCCC2)c1	-1.2	-4.4	1.7	0.5	-6.7	10.2	.	.
C=CCNC(=O)/C(C#N)=C/c1cc(Br)ccc1OC	1.3	-0.1	4.0	-3.5	-1.4	43.1*	56.2*	45.2*
SMILES	UHRF1 MBD2 ctr	rCAG binder	MBD2 DNA inh	PRMT1 FP inh	LEDGF integ inh	ABHD5 PLIN5 PPI	ABHD5 PLIN5 conf	HNF4 counter
C(=C\c1ccccc1)/CSc1nnc(-c2ccccn2)n1Cc1ccco1	2.1	6.9	2.3	4.4	0.7	34.1*	21.4	44.0*
CN(C)CCCN(C(=O)CCS(=O)(=O)c1ccccc1)c1nc2cc3c(cc2s1)OCO3	0.6	-0.8	5.0	7.2	-2.0	25.7*	18.4	49.5*
Cc1sc(NC(=O)CSC2=NCCS2)nc1-c1ccccc1	-1.4	0.3	-1.5	4.1	-2.5	-10.4	.	.
O=C(OCC#CCSc1nnc(-c2cccc3ccccc23)o1)c1csc2ccccc12	0.6	.	-6.6	1.3	1.3	.	.	.
CCN1C(=O)CC(Sc2ccccc2C(=O)O)C1=O (configuration not stated)	-0.3	0.0	1.5	-0.7	-1.3	12.9	.	.
O=C1/C(=C/c2c[nH]c3ccccc23)CCC/C1=C\c1c[nH]c2ccccc12	-5.6	25.2	-4.1	7.0	3.4	30.2*	28.9*	58.0*
CNC(=S)N(CCc1c(C)[nH]c2ccc(C)cc12)Cc1ccco1	0.5	13.9	-6.1	7.3	2.0	31.4*	2.5	-5.6
COc1ccc(C(=O)C2(C(=O)NCCO)CC(c3ccccn3)=NO2)cc1 (configuration not stated)	0.0	0.5	0.0	-3.3	4.7	.	.	.
COCCCN1CCN(C2Cc3ccccc3Sc3ccc(Cl)cc32)CC1 (configuration not stated)	2.3	-7.2	3.0	4.6	-1.6	25.2*	17.3	3.3
